The values below come from PubChem BioAssay AID449728 (The Scripps Research Institute Molecular Screening Center, 2010).

Out of some 330,000 compounds screened, about 900 (0.27%) were called active. The full list was thinned out, with actives kept by preference. Values without a mark were called inactive.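 Rule for the calls: active = inhibition above the campaign's mean inhibition across all tested compounds plus 3 SD (cut at about 9.9% in these data); inactive = the rest.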

This assay in a line: E. coli V3065 growth inhibition, primary screen, counter-screen for AddAB inhibitor project, absorbance, OD600 (AID 449728).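 Note: uninfected addAB+ strain grown without phage in ampicillin broth; 0% = DMSO wells and 100% = ciprofloxacin 0.95 µg/ml wells.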 The note with it: 18 h, at 11.9 µM, hits give high values. (The purpose of a counterscreen is to sort out artefacts and off-target activity.)
Consider `O=C1CCC(=O)N(O)CCCCCNC(=O)CCC(=O)N(O)CCCCCNC(=O)CCC(=O)N(O)CCCCCN1`, for which the inhibition was 29.4% (active). As to `CN1CCN(C(=O)c2cnn(-c3ccccc3)c2NC(=O)c2ccc([N+](=O)[O-])cc2)CC1`, the inhibition was -0.94%. With `CCn1cc(C(=O)NCCO)c(=O)c2cc(F)c(N3CCN(C)CC3)cc21`, the inhibition is 97.8% (active). Under `Cc1cn(C2C=CC(CO)O2)c(=O)[nH]c1=O` (stereo unspecified) stands 8.77%. For `CCCCCCNC(=O)CSc1nccn1Cc1ccccc1`, the inhibition is -3.38%. For the molecule `COc1cc(C(=O)NC(=S)NCc2ccco2)cc(OC)c1OC`, the inhibition is 14.7% (active). For the molecule `COC(=O)c1ccc(COC(=O)CNC(=O)c2cccc(OC)c2)o1`, the inhibition was -0.35%. Consider `Cc1cc(C)cc(C(=O)NC2C(=O)N3C(C(=O)O)=C(CSc4nnc(C)s4)CSC23)c1` (stereo unspecified), for which the inhibition is -0.85%. As to `C=C1c2c(Cl)ccc(O)c2C(O)=C2C(=O)[C@]3(O)C(O)=C(C(N)=O)C(=O)[C@@H](N(C)C)[C@@H]3[C@@H](O)C12` (stereo partly specified), the inhibition is 103% (active). As to `Cc1cc2c(cc1C)[n+](C)cn2CC(O)COCC1CC=CCC1` (stereo unspecified), the inhibition was -1.13%.

As to `Cc1ccc(CSCC2Nc3ccc(C(=O)N4CCN(c5ccc(F)cc5)CC4)cc3NC2=O)cc1` (stereo unspecified), the inhibition was -0.76%. For `O=[N+]([O-])c1ccc(N=Cc2c(O)ccc3ccccc23)cc1` the value was 25% (active); for `CCCS(=O)(=O)Nc1ccc(-c2cn3c(n2)SCC3)cc1`, 2.36%. For `CCCC(=O)OCC(=O)Nc1cc(Cl)ccc1[N+](=O)[O-]` the value was 0.59%; for `CC1CCN(C(=O)Cn2cc(C(=O)c3ccco3)c3ccccc32)CC1`, -0.18%. Regarding `Cc1ccc(C)c(OCCC(=O)OCC(=O)NC(=O)NCc2ccccc2)c1`, the inhibition was 0.73%. Consider `CCCc1nnc(SCC(=O)Nc2ccc(C(=O)OCC)cc2)o1`, for which the inhibition is -1.1%. Take `COc1ccc(OCc2nnc3n2N=C(c2ccccc2)C(CC(=O)O)S3)cc1` (stereo unspecified): the inhibition was -0.43%.

For `CC(C)[C@@H]1COC(c2cccc(C3=N[C@H](C(C)C)CO3)c2)=N1`, the inhibition was -0.25%. `COC(=O)c1oc2ccc(Br)cc2c1NC(C)=O`: the inhibition was 1.03%. Turning to `CCOC(=O)c1nnn2c1nc(N1CCN(c3ccccc3)CC1)c1ccccc12`, the inhibition was 1.28%. With `CC(=O)c1c(Nc2ccccc2)sc(C(=O)c2ccccc2)c1C`, the inhibition is 1.73%. As for `O=C(NCc1cccs1)c1ccc2c(c1)ncn2C1CCCC1`, the inhibition is -2.5%. As to `Cc1nnc(SCC2=C(C(=O)O)N3C(=O)C(NC(=O)Cn4nc(C)c(Cl)c4C)C3SC2)s1` (stereo unspecified), the inhibition was 1.18%. Under `CN1CCN(c2cc3c(cc2F)c(=O)c(C(=O)O)cn3CCF)CC1` stands 100% (active). As for `CCCc1nc(SCC(=O)N2CCCC2)c2c(=O)n(C)c(=O)n(C)c2n1`, the inhibition is 0.51%. `COC(=O)N/N=C/c1ccc(-c2ccc(Cl)c(Cl)c2)o1`: the inhibition is 0.17%. As for `C[N+]1(CCNC(=O)/C=N/O)CCCCC1`, the inhibition was -1.11%. As for `COc1ccc(C)cc1NC(=O)c1[nH]c(C)c(C(C)=O)c1C`, the inhibition is -0.41%. For the molecule `O=C(/C=C/c1ccccc1Cl)Nc1ccc(S(=O)(=O)Nc2ncccn2)cc1`, the inhibition is 0.84%.

As for `CC(=O)N(O)CCCCCNC(=O)CCC(=O)N(O)CCCCCNC(=O)CCC(=O)N(O)CCCCCNC(=O)CCC(=O)O`, the inhibition was 25.5% (active). `C/C(CC(C)C)=N\Oc1nc(C)cc(C)n1`: the inhibition was 0.81%. For the molecule `O=C(CSc1ccc(-c2ccccc2)nn1)NCC1CCCO1` (stereo unspecified), the inhibition is 0.59%. Turning to `CC1CC(C)CN(CCC(=O)Nc2ccc3c(c2)CCC3)C1` (stereo unspecified), the inhibition was 1.48%.

Consider `CC(C)(C)NC(=O)COC(=O)c1cc(Cl)ccc1[N+](=O)[O-]`, for which the inhibition is 16% (active). Regarding `COCCn1c(SCC(=O)Nc2cc(OC)ccc2OC)nc2c(c1=O)SC(C)C2` (stereo unspecified), the inhibition was -0.66%. Consider `CCCCCC1CC(COc2ccccc2)OC1=O` (stereo unspecified), for which the inhibition is -0.64%. Regarding `O=C(CN1CCN(c2ccccn2)CC1)NC1CCCCC1`, the inhibition is 1.09%. For the molecule `CSCCC(NS(=O)(=O)/C=C/c1ccccc1)C(=O)N1CCC(C)CC1` (stereo unspecified), the inhibition is -0.42%. As for `O=C(O)c1cccc(NC(=S)N/N=C/c2c[nH]c3ccccc23)c1`, the inhibition was 0.08%. `CCOc1cccc(/C=N/NC(=S)NCCN2CCOCC2)c1O`: the inhibition is 0.34%. `CN1C(=O)c2ccc(C(=O)Nc3ccc(Br)cn3)cc2C1=O`: the inhibition is -2.73%. For `O=C(Nc1cccc(O)c1)c1ccc(C(=O)c2ccccc2)o1` the value was 0.43%; for `CCOC(=O)c1ccc(NC(=O)Cn2cnc3cc(C)c(C)cc32)cc1`, 16.7% (active); for `Oc1c(Br)cccc1/C=N/Nc1c(F)c(F)c(F)c(F)c1F`, 0.5%.

On to `O=C(Nc1ccc2nc3n(c(=O)c2c1)CCCC3)c1ccc(Cl)nc1`, for which the inhibition was -2.17%.

As to `CC[C@H]1OC(=O)[C@H](C)[C@@H](O[C@H]2C[C@@](C)(OC)[C@@H](O)[C@H](C)O2)[C@H](C)[C@@H](O[C@@H]2O[C@H](C)C[C@H](N(C)C)[C@H]2O)[C@](C)(O)C[C@@H](C)[C@@H]2N[C@@H](COCCOC)O[C@H]([C@H]2C)[C@]1(C)O`, the inhibition is 39.7% (active). With `Cc1ccc(-n2c(C)nnc2SCC(=O)NC2CC2)cc1`, the inhibition is 0.84%.

Turning to `CCC1C(=O)NCCN1C(=O)c1ccc2nc(Cc3ccc(OC)cc3)oc2c1` (stereo unspecified), the inhibition was -0.08%. Turning to `CONC(=O)c1cc(OCC(F)(F)F)ccc1OCC(F)(F)F`, the inhibition was -0.41%. Consider `CCC1OC(c2ccc([N+](=O)[O-])cc2)=Nc2ccccc21` (stereo unspecified), for which the inhibition was -1.44%.

As to `Oc1ccc2ccccc2c1N=Nc1nccs1`, the inhibition was 13.9% (active). Regarding `O=C1CN(C(=O)COC(=O)c2cnc(Cl)c(Cl)c2)c2ccccc2N1`, the inhibition is 1.7%. Turning to `Cc1ccc(NC(=O)C(C)OC(=O)Cc2c[nH]c3ccccc23)cc1S(=O)(=O)N1CCOCC1` (stereo unspecified), the inhibition was -2.87%. For `Cc1c(C=O)c2ccccc2n1CC(=O)O` the value was 2.1%; for `C/C(N)=C(/C#N)C(=O)COC(=O)C1CCN(C(=O)c2ccc(Cl)cc2)CC1`, -2.66%.

What is called inhibition is the relative decrease from the control value, in per cent.
